Values joined by “and” are separate entries in the source; they are usually repeats but may differ in a detail not shown here. Equal values may be shown once. Records with an inconclusive call do not appear. Unmarked numbers belong to inactive results. Active and inactive are the calls of the source. Calls come from the whole dose curve; as a rule, active = well fitted curve in either direction with a large enough effect; inconclusive = small, poorly fitted or top-dose-only effect; inactive = flat fitted curve, though single readings scatter.

Sequence of Neuropeptide S receptor (Homo sapiens) (Q6W5P4 whole entry, looked up): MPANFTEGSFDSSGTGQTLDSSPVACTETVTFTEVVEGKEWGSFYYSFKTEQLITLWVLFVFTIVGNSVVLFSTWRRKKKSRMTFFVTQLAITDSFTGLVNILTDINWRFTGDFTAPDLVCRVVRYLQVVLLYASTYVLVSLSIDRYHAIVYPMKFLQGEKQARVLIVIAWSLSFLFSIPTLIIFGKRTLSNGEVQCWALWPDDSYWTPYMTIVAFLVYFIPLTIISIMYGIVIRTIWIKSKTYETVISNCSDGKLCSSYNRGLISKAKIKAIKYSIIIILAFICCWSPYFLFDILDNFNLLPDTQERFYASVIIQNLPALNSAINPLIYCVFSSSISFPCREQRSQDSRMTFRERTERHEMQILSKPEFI

This assay deals with Neuropeptide S receptor (Homo sapiens) (UniProt Q6W5P4). Briefly: Confirmation Concentration-Response Assay for Antagonists of the Neuropeptide S Receptor: Robust Characterization of cAMP Signal Transduction. Particulars: CHO-NPSR cells, NPS-stimulated cAMP TR-FRET; series mostly up to 50.7 µM; activity, negative = inhibition: at the top concentration. The text has this:
NIH Chemical Genomics Center [NCGC] NIH Molecular Libraries Probe Production centers Network [MLPCN] MLPCN Grant: X01-DA026210-01 Assay Submitter (PI): Heilig, Markus Alexander NCGC Assay Overview: Neuropeptide S receptor (NPSR), previously known as GPR154, is a recently de-orphanized G protein coupled receptor. Its endogenous ligand is the 20 amino acids peptide Neuropeptide S (NPS). […] NPS and its receptor are found in various tissues. Specifically they are highly expressed in brain areas that have been implicated in modulation of arousal, stress and anxiety. Central administration of NPS in mice produces an unusual profile of activity by inducing wakefulness and arousal, while at the same time suppressing anxiety. Therefore, NPSR may represent a novel drug target for the treatment of sleep and anxiety disorders. To identify NPSR antagonists, we developed a cell-based cAMP assay. NPS can stimulate the production of cAMP in Chinese hamster ovary cells stably expressing NPS receptor. This change in intracellular cAMP level can be detected by a homogeneous LANCE cAMP assay based on the TR-FRET (time resolved fluorescence resonance energy transfer) between a europium-labeled cAMP tracer complex and a cAMP-specific antibody labeled with Alexa Fluor 647. The europium-labeled cAMP tracer complex is formed by the tight interaction between Biotin-cAMP (b-cAMP) and streptavidin labeled with Europium-W8044 chelate (Eu-SA). Light pulse at 320 nm excites the europium of the cAMP tracer and the energy emitted is transferred to the Alexa molecule bound to the cAMP antibody, generating a TR-FRET signal at 665 nm. Residual energy from the europium will produce a light at 620 nm. The native unlabeled cAMP from cell lysates competes with the europium-cAMP tracer for antibody binding and reversely reduces the emission signal of Alexa by interrupting FRET between the two labeled molecules. Both emission signals from the FRET donor (620 nm) and the acceptor (665 nm) can be detected by a plate reader in the TRF mode. Expression of result in fluorescence ratio (665 nm/620 nm) helps to normalize differences due to cell density and reagent dispensing. This assay was successfully optimized to a 1536-well plate format. Select compounds from the primary screen (AID 1461) were chosen for confirmation based on potency, efficacy, SAR, and activity across other assays in PubChem and at NCGC. Other compounds are analogs of active compounds from the primary screen. This particular assay uses a high density of sampling across concentration-response space to establish more confidence estimates of potency.
NCGC Assay Protocol Summary: A Chinese hamster ovary (CHO) cell line stably expressing the NPS receptor (CHO-NPSR) was obtained from Dr. Heilig lab at NIAAA and maintained in F-12 Kaighn's media (Invitrogen, Carlsbad, CA, 21127) supplemented with 10 % FBS, 100 units/ml penicillin, 100 ug/ml streptomycin and 250 ug/ml geneticin at 37C, 5% CO2 in a humidified atmosphere. Before the assay, aliquots of cells were frozen and stored at -135C. The assay was performed in 1536-well format. Data are reported for both the ratio of the two emission wavelengths, and also for the component 'donor' channel, Em2=620. […] IC50 values were determined from concentration-response data modeled with the standard Hill equation. NPS 1536-well assay protocol: (1) Fresh or frozen CHO-NPSR cells were suspended in F-12 Kaighn's media supplemented with 10 % FBS, 100 units/ml penicillin and 100 ug/ml streptomycin. Cells were plated at 4 ul/well (1200 cells) to white, tissue culture treated 1536-well plates, and then cultured at 37C, 5 % CO2 for 16 to 30 hours. (2) Add 23 nl/well of compound in DMSO solution. The final titration for each compound was between 0.6 nM and 46 uM. […]
Background: TR-FRET usually uses a lanthanide donor and a delayed reading to cut background.
Take `COc1ccc(C2c3c(n(CCCc4ccccc4)cnc3=N)Oc3ccc4ccccc4c32)cc1OC` (stereo not given): the Potency is 24.4 µM (active). As for `COc1cccc(C2c3c(ncn(-c4ccccc4Cl)c3=N)Oc3ccc4ccccc4c32)c1` (stereo not given), the Potency was 8.67 µM (active). Same read-out and setting: the same measure for `Nc1ncnc2c1C(c1ccccc1)c1c(ccc3ccccc13)O2` (stereo not given): 6.88 µM (active); for `COc1cccc(C2c3c(ncn(-c4cccc(C#N)c4)c3=N)Oc3ccc4ccccc4c32)c1` (stereo not given): 13.7 µM (active). The same measure, in the same setting: the same measure for `COc1ccc(C2c3ccccc3Oc3ncn(CCN4CCOCC4)c(=N)c32)cc1OC` (stereo not given): 4.87 µM (active); for `COc1cccc(C2c3c(ncn(-c4cccc(C)c4)c3=N)Oc3ccc4ccccc4c32)c1` (stereo not given): 9.72 µM (active); for `COc1ccc2c(c1)Oc1ncn(CCN3CCOCC3)c(=N)c1C2c1ccc(OC)c(OC)c1` (stereo not given): 13.7 µM (active). For `CCOC(=O)CCCC(=O)Nc1ncnc2c1C(c1ccccc1)c1c(ccc3ccccc13)O2` (stereo not given), the Potency is 2.44 µM (active). On the same count and under the same terms, the same measure for `COc1cccc(C2c3c(ncn(-c4ccccn4)c3=N)Oc3ccc4ccccc4c32)c1` (stereo not given): 17.3 µM (active). The same measure, in the same setting: the same measure for `CCOc1ccc(C2c3c(ncn(-c4ccccc4)c3=N)Oc3ccc4ccccc4c32)cc1OCC` (stereo not given): 3.45 µM (active); for `COc1ccc(C2c3c(ncn(Cc4ccccc4)c3=N)Oc3ccc4ccccc4c32)cc1OC` (stereo not given): 13.7 µM (active); for `Fc1ccc(-c2c(P(=S)(c3ccccc3)c3ccccc3)n3ccccc3[n+]2C/C=C/c2ccccc2)cc1`: 0.471 µM (active). For the compound `COc1cccc(C2c3c(ncn(-c4ccccc4C)c3=N)Oc3ccc4ccccc4c32)c1` (stereo not given), the Potency was 6.88 µM (active). Consider `COc1cccc(C2c3c(ncn(CCN4CCOCC4)c3=N)Oc3ccc4ccccc4c32)c1` (stereo not given), for which the Potency is 12.2 µM (active).

On to `O=C(Cc1ccccc1)Nc1ncnc2c1C(c1ccccc1)c1c(ccc3ccccc13)O2` (stereo not given), for which the Potency was 2.74 µM (active). With `COc1cccc(C2c3c(ncn(-c4ccccc4)c3=N)Oc3ccc4ccccc4c32)c1OC` (stereo not given), the Potency is 4.34 µM (active). Take `COc1ccc(C2C3=C(N=CN(CCN4CCOCC4)C3N)Oc3ccccc32)cc1OC` (stereo not given): the “activity, negative = inhibition” value is -4.91%. For the compound `N=c1c2c(ccn1-c1ccccc1)Oc1ccc3ccccc3c1C2c1ccccc1` (stereo not given), the Potency was 1.09 µM (active). On to `S=P(c1ccccc1)(c1ccccc1)c1nc(CCCc2ccccc2)n2ccccc12`, for which the “activity, negative = inhibition” value was 14.1%. For the compound `COc1ccc(C2c3ccc4ccccc4c3Oc3ncn(CCN4CCOCC4)c(=N)c32)cc1OC` (stereo not given), the Potency was 30.7 µM (active). For the compound `Cc1nc2ccccn2c1C(O)(c1ccccc1)c1ccccc1`, the “activity, negative = inhibition” value is 12.1%.

For `COc1ccc(C2c3c(N)nc(CCc4ccccc4)nc3Oc3ccc4ccccc4c32)cc1OC` (stereo not given), the Potency is 24.4 µM (active). In the case of `COc1cccc(C2c3c(ncn(-c4cccc(Br)c4)c3=N)Oc3ccc4ccccc4c32)c1` (stereo not given), the Potency was 12.2 µM (active). As for `COc1cccc(C2C(C#N)=C(NC(=O)CCc3ccccc3)Oc3ccc4ccccc4c32)c1` (stereo not given), the “activity, negative = inhibition” value is 1.79%. Turning to `COc1cccc(C2c3c(ncn(CCCN4CCOCC4)c3=N)Oc3ccc4ccccc4c32)c1` (stereo not given), the Potency was 4.87 µM (active). As to `COc1ccc(C2c3c(nc(CCCc4ccccc4)[nH]c3=O)Oc3ccc4ccccc4c32)cc1OC` (stereo not given), the “activity, negative = inhibition” value was 12.4%.

Take `Cc1c(C(O)(c2ccccc2)c2ccccc2)[n+]2ccccc2n1C`: the “activity, negative = inhibition” value is 1.1%. As to `COc1cccc(C2c3c(ncn(-c4ccc(NC(C)=O)cc4)c3=N)Oc3ccc4ccccc4c32)c1` (stereo not given), the Potency is 12.2 µM (active). With `COc1cccc(C2c3c(ncn(-c4ccc(-c5ccccc5)cc4)c3=N)Oc3ccc4ccccc4c32)c1` (stereo not given), the “activity, negative = inhibition” value is -2.59%. Turning to `S=P(c1ccccc1)(c1ccccc1)c1c[n+](C/C=C/c2ccccc2)c2ccccn12`, the Potency is 0.56 µM (active).

In the case of `COc1ccccc1C1c2c(ncn(-c3ccccc3)c2=N)Oc2ccc3ccccc3c21` (stereo not given), the Potency is 4.34 µM (active). As to `COc1cccc(C2c3c(ncn(-c4ccccc4)c3=N)Oc3ccc4ccccc4c32)c1` (stereo not given), the Potency is 8.67 µM (active) and 1.54 µM (active). In the case of `COc1cccc(C2c3c(ncn(-c4cccc(F)c4)c3=N)Oc3ccc4ccccc4c32)c1` (stereo not given), the Potency was 3.87 µM (active). Turning to `COc1cccc(C2c3c(ncn(-c4ccc(C#N)cc4)c3=N)Oc3ccc4ccccc4c32)c1` (stereo not given), the Potency was 12.2 µM (active).

As to `COc1ccc(C2c3c(ncn(CCc4ccccc4)c3=N)Oc3ccc4ccccc4c32)cc1OC` (stereo not given), the Potency was 27.4 µM (active). For `COc1ccc(C2c3c(nc(Cc4ccccc4)[nH]c3=O)Oc3ccc4ccccc4c32)cc1OC` (stereo not given), the “activity, negative = inhibition” value is 5.64%. For `COc1ccc(C2c3c(ncn(CCN4CCOCC4)c3=N)Oc3ccc4ccccc4c32)cc1OC` (stereo not given), the Potency is 2.74 µM (active). Regarding `Cc1nc2ccccn2c1P(=O)(c1ccccc1)c1ccccc1`, the “activity, negative = inhibition” value was 10.3%. In the case of `CCOC(=O)CC(=O)Nc1ncnc2c1C(c1ccccc1)c1c(ccc3ccccc13)O2` (stereo not given), the Potency is 3.07 µM (active). Still for that read-out and setting: then `COc1cccc(C2c3c(ncn(-c4ccccc4OC)c3=N)Oc3ccc4ccccc4c32)c1` (stereo not given), with 4.34 µM (active).

Source of the values: PubChem BioAssay AID434936 (National Center for Advancing Translational Sciences (NCATS), 2010).
